The results in this text go back to PubChem BioAssay (NCI).

Compounds without any hit were thinned out: in the full panel of roughly 83,000, 20% have a hit.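 48-hour exposure, single concentration, 96-well plates; percent growth endpoint where 0 means no net growth. Active: below 10.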 The source made the active and inactive calls.

The subject of this assay is NCI-H226 lung. As to the kind of experiment: NCI-60 one-dose screen, 48 h (100 = growth as untreated, 0 = no growth, -100 = all killed). To be noted: 10 µM unless noted. The method, then:
Growth inhibition of the NCI-H226 human Non-Small Cell Lung tumor cell line is measured as a screen for anti-cancer activity. Cells are grown in 96 well plates and exposed to the test compound for 48 hours. Compounds are tested at a single concentration, which is 10^-5 M for most compounds. The reported endpoint is percent growth (GI% or GIPRCNT), where numbers from 0 - 100% represent growth inhibition, and numbers from -100% - 0 represent cell death. For example, a value of 40 represents 60% growth inhibition. A value of 0 means no net growth occurred over the course of the experiment. A value of -40 indicates 40% of cells at the beginning of the experiment died by the end of the experiment. A value of -100 means all cells are dead at the end of the experiment.
NCI-60 Human Tumor Cell Lines Screen was performed using the standard one-dose NCI protocol, which is described in more detail at https://dtp.cancer.gov/discovery_development/nci-60/default.htm.
Compounds with GIPRCNT values below 10 were considered active. Activity score was based on GIPRCNT using the following formula: […]
Score is 0 for GIPRCNT values of 100 or above, 50 for GIPRCNT values of 0, and 100 for GIPRCNT values of -100.
For the molecule `CCCCn1c(=O)c(/C=C/C(=O)/C=C/c2ccc(OC)cc2)cc2cc(Cl)ccc21`, the growth was 70% (inactive).
Take `Nc1c(C(=O)Nc2ccccn2)sc2nc3c(cc12)CCCCCC3`: the growth was 42.1% (inactive).
With `Cc1nn(-c2ccc(-c3ccc(OC(F)(F)F)cc3)cc2)c2nc(-c3ccccc3)nc(N)c12`, the growth was 88.4% (inactive).
For the molecule `COc1ccc(/C=C(/C(=O)N2CCN(Cc3ccccc3)CC2)c2cc(OC)c(OC)c(OC)c2)cc1O`, the growth is 81.7% (inactive).
Consider `Cn1c2ccccc2c2c(OC(=O)c3ccccc3)c3c(nc21)-c1ccccc1C3`, for which the growth is 100% (inactive).
The figure for `c1ccc2c3c([nH]c2c1)C(c1ccc(C2NCCc4c2[nH]c2ccccc42)cc1)NCC3` (stereo not given) is 77.1% (inactive); for `COC(=O)c1ccc2c(c1)NC(=O)[C@@H]1CCCN21` it is 98.5% (inactive); for `COc1ccc(-c2cs/c(=N\N=C\c3ccc(O)cc3O)n2/N=C/c2ccc(O)cc2O)cc1` it is -30.5% (active).
Regarding `CCOC(=O)/C(=C/c1c(-c2ccccc2)[nH]c2ccccc12)C(=O)c1ccc(Cl)cc1`, the growth was 71.3% (inactive).
As to `O=CN1N=C(c2ccc3c(c2)OCO3)CC1c1cccc(Nc2ccnc3cc(C(F)(F)F)ccc23)c1` (stereo not given), the growth was 69.2% (inactive).
`Cc1nccc2c3ccc(OCc4cn(-c5ccc(Br)cc5)nn4)cc3n(CC(C)C)c12`: the growth was 58.1% (inactive).
With `COC(=O)/C=C1\SC(=Nc2cccc(Cl)c2)N(CCc2c[nH]c3ccccc23)C1=O`, the growth is 101% (inactive).
Regarding `O=c1nc(-c2ccccc2)c2cc(-c3ccc(N4CCCC4)nc3)ccc2[nH]1`, the growth was 77.2% (inactive).
As to `CC(=O)OC[C@]12CC[C@@H](c3cn(Cc4ccc(Cn5cc([C@@H]6CC[C@]7(COC(C)=O)CC[C@]8(C)[C@H](CC[C@@H]9[C@@]%10(C)CC[C@H](OC(C)=O)C(C)(C)[C@@H]%10CC[C@]98C)[C@@H]67)nn5)cc4)nn3)[C@@H]1[C@H]1CC[C@@H]3[C@@]4(C)CC[C@H](OC(C)=O)C(C)(C)[C@@H]4CC[C@@]3(C)[C@]1(C)CC2`, the growth was 95.5% (inactive).
The figure for `Nc1c(C(=O)Nc2cccc3ccccc23)sc2nc3c(cc12)CCCCC3` is 72.7% (inactive).
The figure for `CC1CCCN(CCCCCOc2ccc3oc4ccccc4c(=O)c3c2)C1` (stereo not given) is 104% (inactive).
Turning to `COc1ccc(NC(=O)c2sc3nc(C)c(C(C)=O)cc3c2N)cc1`, the growth is 95.9% (inactive).
`C#CC[C@@H]1C[C@]2(C)[C@H]3CC[C@@H]4[C@H]5[C@H](C(=C)C)CC[C@]5(C(=O)O)CC[C@@]4(C)[C@]3(C)CC[C@H]2C(C)(C)[C@H]1O`: the growth was 29.1% (inactive).
As to `O=c1c2ccccc2n(CC(O)CN2CCCC2)c2c(Br)cccc12` (stereo not given), the growth is 122% (inactive).
`CN1CCN(/C=C2\CC(C(=O)NCc3ccc(Cl)cc3Cl)NC2=O)CC1` (stereo not given): the growth was 85.7% (inactive).
Regarding `Cc1cc(Nc2nc(SCc3ccc(C(=O)Nc4ccc(F)cc4N)cc3)nn3cccc23)n[nH]1`, the growth was 51.6% (inactive).
The figure for `COc1ccc(-n2nc(C(=O)NCC(=O)O)nc2-c2ccccc2)cc1` is 105% (inactive).
With `Cc1nccc2c3ccc(OCc4cn(-c5ccccc5)nn4)cc3n(CCCc3ccccc3)c12`, the growth is 85.7% (inactive).
As to `COc1ccc2nc3c(n2c1)C(=O)C(=O)c1ccccc1-3`, the growth was 14.9% (inactive).
For `Cc1ccc2nc3nc4ccc[nH]c4cc3c2c1`, the growth was 78.4% (inactive).
In the case of `COc1cc(NCC(=O)Nc2cc(Nc3cccc(C(F)(F)F)c3)ncn2)c(Cl)c(OC)c1Cl`, the growth was 94.9% (inactive).
Take `Cc1nc2sc(C(=O)Nc3ccccc3)c(N)c2cc1C(C)O` (stereo not given): the growth was 108% (inactive).
`C=C(C)[C@@H]1CC[C@]2(C(=O)OCCOCCOCC[P+](c3ccccc3)(c3ccccc3)c3ccccc3)CC[C@]3(C)[C@H](CC[C@@H]4[C@@]5(C)CC[C@H](OC(C)=O)C(C)(C)[C@@H]5CC[C@]43C)[C@@H]12`: the growth is -85.3% (active).
For the molecule `CC(=O)Nc1ccc2c(c1)Cc1cc(F)ccc1-2`, the growth is 99.2% (inactive).
With `COc1c(O)cc2oc3cc(O[C@@H]4OC(C)[C@@H](O)[C@H](O)C4O)c(CC=C(C)C)c(O)c3c(=O)c2c1CC=C(C)C` (stereo not given in full) the figure was 90.1% (inactive); with `COC1=CC2C=C(C3N(c4ccccc4)NC(=O)[C@@H]4CCCN34)C(=O)NC2C=C1` (stereo not given in full), 105% (inactive); with `O=[N+]([O-])c1ccc(N=Nc2c(O)c(N=Nc3cc([N+](=O)[O-])cc([N+](=O)[O-])c3O)cc(N=Nc3cc(S(=O)(=O)O)cc4cc(S(=O)(=O)O)cc(O)c34)c2O)cc1`, 113% (inactive).
For `COc1ccc(Nc2cc(NC(=O)CNc3cc(OC)c(Cl)c(OC)c3Cl)ncn2)cc1`, the growth was 68.5% (inactive).
On to `COc1cc(N=Nc2cc(S(=O)(=O)O)cc3cc(S(=O)(=O)O)cc(O)c23)c(C)cc1N=Nc1c(S(=O)(=O)O)cc2cc(Nc3ccccc3)ccc2c1O`, for which the growth was 114% (inactive).
`COc1ccc(-c2nnc(N3CCN(C(=O)CN4CCN(c5ccc(OC)cc5)CC4)CC3)nc2-c2ccc(OC)cc2)cc1`: the growth was -81.4% (active).
Turning to `O=c1[nH]c2ccccc2cc1-c1nc2ccc(Cl)cc2[nH]1`, the growth was 55.2% (inactive).
For the molecule `CC(C)NS(=O)(=O)c1cccc(-c2ccc3c4c(n(CCCN(C)C)c(=O)c3c2)-c2ccccc2C4=O)c1`, the growth was 92.9% (inactive).
As to `S=C(Nc1ccc(Cl)cc1)c1ccccn1`, the growth is 88.1% (inactive).
As to `c1cc(CNC23CC4CC(CC(C4)C2)C3)cc(C[N+](Cc2cccc(CNC34CC5CC(CC(C5)C3)C4)c2)(Cc2cccc(CNC34CC5CC(CC(C5)C3)C4)c2)Cc2cccc(CNC34CC5CC(CC(C5)C3)C4)c2)c1` (stereo not given), the growth was 33.5% [42 µM] (inactive).
Regarding `COc1cc(NC(=O)c2cc(O)c(C/C=C(\C)CCC=C(C)C)c(O)c2)cc2c1O[C@]1(C)CC[C@@H](O)C(C)(C)[C@H]1C2`, the growth was 38% (inactive).
